Anesthetic bind: binds horse apoferritin like a general anesthetic; P02791; Potency, µM (series often up to 77.5 µM), most hits filed as inhibitors; apoferritin/1-aminoanthracene competitive binding, fluorescence; actives 0.074% (n = 350,000); active means well fitted inhibition curve with a large enough effect; inconclusive means small, poorly fitted or top-dose-only effect; inactive means no such curve, though single readings can be large or run the other way; further: nearly all actives have a fitted effect of over 20% in size
Target sequence (P02791 2-175 limits assumed): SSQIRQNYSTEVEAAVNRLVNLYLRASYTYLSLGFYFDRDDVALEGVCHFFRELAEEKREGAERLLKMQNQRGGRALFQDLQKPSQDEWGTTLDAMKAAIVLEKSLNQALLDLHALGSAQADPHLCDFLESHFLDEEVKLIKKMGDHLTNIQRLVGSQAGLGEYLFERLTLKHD
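Apoferritin-based anesthetic binding model; compound displacement of fluorescent 1-AMA measured as endpoint fluorescence after 10 minutes at room temperature, scaled to free-ligand and complex controls.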
D2 antag: antagonists of human D2 dopamine receptor | inhibition, % at 10 µM | actives 2% (n = 340,000) | HEK293 TREx D2 cells, calcium flux, dopamine EC80; in the data active means inhibition above about 30%; inactive means below that, where a call was filed
Target sequence (P14416 whole entry, looked up): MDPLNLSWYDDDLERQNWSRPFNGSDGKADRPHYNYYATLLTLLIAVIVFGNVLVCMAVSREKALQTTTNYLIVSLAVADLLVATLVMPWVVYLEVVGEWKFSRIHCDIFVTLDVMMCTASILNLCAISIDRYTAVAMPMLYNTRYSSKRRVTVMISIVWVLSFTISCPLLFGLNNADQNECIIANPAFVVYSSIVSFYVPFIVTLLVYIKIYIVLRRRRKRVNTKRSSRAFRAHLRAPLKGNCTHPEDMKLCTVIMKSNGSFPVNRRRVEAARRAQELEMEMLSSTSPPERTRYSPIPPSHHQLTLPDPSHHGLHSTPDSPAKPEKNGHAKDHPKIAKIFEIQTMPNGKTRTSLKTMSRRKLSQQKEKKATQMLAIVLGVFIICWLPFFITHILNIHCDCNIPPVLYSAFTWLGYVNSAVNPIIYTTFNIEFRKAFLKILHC
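Calcium flux kinetic readout in an inducible HEK293 TREx D2 line plated overnight at 30 C. After 180 s compound exposure, an EC80 dopamine challenge follows with another 180 s kinetic read to detect antagonism.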
D2 PAM-1: D2 dopamine receptor (human) potentiation | P14416 | HEK293 T-REx D2, calcium flux, EC20 dopamine potentiation | potentiation, % at 10 µM | actives 0.34% (n = 340,000);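 active means potentiation over 3 SD above the plate norm, cut at about 30% in these data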
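Tetracycline-induced Hek293 Trex D2 cells, force-coupled to calcium, loaded with no-wash calcium dye. Compound added with 180 s kinetic read for agonism, then EC20 dopamine and a further 180 s read for potentiation.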
D2 PAM-2: human D2 receptor positive allosteric modulation; potentiation, % (no concentration beside the values); P14416; actives 0.23% (n = 360,000); AID 624464; DiscoveRx D2 beta-arrestin cells, luminescence, 90 min; 100% = 57 uM dopamine signal; in the data active means potentiation above about 50%; inconclusive means mostly about 30% to 49%
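PathHunter D2 cells, attached overnight at 37 deg C, received compound in DMSO plus dopamine at EC20 (50 nM final) for 90 min at 37 deg C. Beta-arrestin recruitment was read as luminescence after 1 h with detection reagent at ambient temperature.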
D2 ag-1: D2 dopamine receptor (human) agonism | P14416 | actives 0.53% (n = 340,000) | AID 485358 | activation, % at 2 µM | HEK293 T-REx D2 cells, calcium flux agonist mode;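 active means activation over 3 SD above normal in the single-dose calcium agonist read, cut at about 30% in these data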
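Calcium-flux readout, 1 cycle/sec over 180 s following compound pin transfer, in inducible HEK293 Trex D2 cells (force-coupled); dopamine controls included. Positive calcium responses during this window marked compounds as potential agonists.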
D2 ag-2: activates the human D2 dopamine receptor; P14416; DiscoveRx PathHunter D2 beta-arrestin, luminescence, 90 min; 100% = 57 uM dopamine signal; activation, % (concentration not given with the values); actives 0.084% (n = 360,000); AID 624465; in the data active means activation above about 40%; inconclusive means between about 15% and that limit
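DiscoveRx PathHunter D2 beta-arrestin cells (2,100/well) attached overnight, then compound-stimulated 90 min at 37 C in HBSS/10 mM HEPES/0.1% Tween-20 buffer; beta-galactosidase complementation read by luminescence after 1 h at ambient temperature. Dopamine 57 uM final (EC100) as control.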
A number is an active result; – = inactive; ? = inconclusive; · = not tested or not shown. Most compounds without a hit are left out; they make up all but 2.5% or so of the library.

SMILES	Anesthetic bind	D2 antag	D2 PAM-1	D2 PAM-2	D2 ag-1	D2 ag-2
Cc1nc2ccc3nc(NC(=O)C4COc5ccccc5O4)sc3c2s1 (configuration not stated)	–	–	–	–	–	–
O=C(NC1CC2CCCC(C1)N2Cc1ccccc1)c1ccc([N+](=O)[O-])cc1 (configuration not stated)	–	87	–	–	–	–
CN(C)CCNC(=O)C(=O)NCC1OCCN1S(=O)(=O)c1ccc([N+](=O)[O-])cc1 (configuration not stated)	–	–	–	?	–	–
CCOC(=O)CC1C(=O)NCCN1c1nc2ccc(C)cn2c(=O)c1/C=C1\SC(=S)N(C(C)CC)C1=O (configuration not stated)	–	31.8	–	·	72.7	·
O=C(/C=C/c1cccs1)NC1CCS(=O)(=O)C1 (configuration not stated)	–	–	–	–	32	–
Cc1ccc(C)c(NC(=S)/C(=C(\[O-])c2ccc(OC(F)F)cc2)[n+]2ccccc2)c1	–	31	–	–	–	–
COc1ccc(F)cc1C(=O)C1CCCN(Cc2ccc(Oc3ncccn3)cc2)C1 (configuration not stated)	–	49	–	–	–	–
Cc1ccc(SCCC(=O)NCc2ccco2)cc1	–	–	35	–	–	–
COc1ccc2nc(NC(=O)C3CC(=O)N(c4ccccc4)C3)sc2c1 (configuration not stated)	–	31	–	–	–	–
COc1ccc(N2CC(c3nc(-c4cc(OC)c(OC)c(OC)c4)no3)CC2=O)cc1Cl (configuration not stated)	–	·	–	·	–	·
CC(C)CC1C(=O)N(Cc2cn(CCC3OCCO3)nn2)CCS(=O)(=O)N1Cc1ccc(-c2ccccc2)cc1 (configuration not stated)	·	·	·	–	·	–
Cc1cccc(Cc2c(C)nc3nc(SCC(=O)O)nn3c2C)c1	–	–	47	–	–	–
N#Cc1ccccc1OCCCN1CCC(Cc2ccccc2)CC1	–	85	–	–	–	–
COc1cccc(-n2c(-c3ccco3)nc3nc4ccccc4nc32)c1	–	–	–	–	–	–
c1ccc(Cn2nnnc2C(c2cccs2)N2CCSCC2)cc1 (configuration not stated)	–	33	–	–	–	–
Cn1c(SCC(=O)Nc2ccc3c(c2)OCCO3)nnc1-c1ccccn1	–	–	–	–	–	–
CCCCOC(=O)C1=C(C)NC2=C(C(=O)CCC2)C1c1cc(OC)ccc1OC (configuration not stated)	–	–	–	–	–	–
CCOC(=O)c1[nH]c(=O)[nH]c1CSc1nc(C)cc(C)n1	–	32	–	–	–	–
CCc1cccc(CC)c1NC(=O)/C(C#N)=C/c1ccccc1C(F)(F)F	–	–	–	96	–	–
COc1ccc(F)cc1C(=O)C1CCCN(Cc2cccn2-c2cccnc2)C1 (configuration not stated)	–	74	–	–	–	–
CCN(C[C@H]1N[C@@](CC)(C(=O)OC)[C@H]2C(=O)N(Cc3ccccc3)C(=O)[C@@H]12)C(=O)c1ccc(C(C)(C)C)cc1	·	·	·	57.1	·	?
O=C(C(=S)N1CCOCC1)c1c[nH]c2ccccc12	–	–	–	–	–	–
CCN(CC)CCNC(=O)c1cc2c(=O)n(C)c3ccccc3c2n1C	–	37	–	–	–	–
O=C(CCN1CCCO1)N1CCCC(N2CCN(c3ccccc3F)CC2)C1 (configuration not stated)	–	–	–	–	–	–
COc1ccc(OC)c(CNc2nc3ccccc3n2CCN2CCCCC2)c1	–	34	–	–	–	–
SMILES	Anesthetic bind	D2 antag	D2 PAM-1	D2 PAM-2	D2 ag-1	D2 ag-2
Cc1ccc(Oc2ccc(/C=N/O)cn2)cc1	–	–	–	–	–	–
Cc1cccc(S(=O)(=O)Nc2ccc(-c3cn4ccccc4n3)cc2)c1	–	–	–	–	–	–
Cc1cc(C)n2nc(C(=O)OCC(=O)Nc3ccc(Cl)cc3)nc2n1	·	·	·	–	·	–
CCCn1c(Nc2nc3ccccc3n2C)nc2ccccc21	–	–	–	–	–	–
O=C1CC(N2CCN(c3ccccc3)CC2)C(=O)N1c1cccc(Br)c1 (configuration not stated)	–	–	36.7	–	–	–
CN(C)c1ccc(N/C=C/C(=O)c2ccco2)cc1	?	–	–	55.3	–	–
CCOc1ccc(-c2nnc(N)s2)cc1	–	–	74	–	–	–
Clc1nc(N2CCOCC2)ncc1Br	–	–	–	–	–	–
CCOc1cccc(CN2CCCC(N3CCN(c4cccc(Cl)c4)CC3)C2)c1O (configuration not stated)	–	37	–	–	–	–
O=C(NCCc1ccccc1)C1(c2ccccc2)CCCC1	–	–	–	–	–	–
N#C/C(=C\c1ccccc1C(F)(F)F)C(=O)Nc1ccccc1	–	–	–	–	–	–
COc1cc(C(=O)NCCC(=O)NC(C)CCc2ccccc2)cc(OC)c1OC (configuration not stated)	–	–	33	–	–	–
COc1ccc(C2=NOC(C(=O)NCc3ccc(F)cc3)C2)cc1OC (configuration not stated)	–	–	37	–	–	–
COc1ccccc1OCc1ccc(C(=O)N2CCN(C(=O)c3ccco3)CC2)cc1	–	35	–	–	–	–
COc1ccccc1C(=O)NC1CC2CCC(C1)N2Cc1ccccc1 (configuration not stated)	–	89	–	–	–	–
O=C(N/C(=C/c1ccc(Br)cc1)C(=O)N1CCOCC1)c1ccc(Br)o1	–	–	86	–	–	–
N#CC1=C(N2CCOCC2)/C(=C\c2ccccc2)CC1	–	–	–	–	–	–
CN(C)CCCNc1oc(-c2ccc(Cl)cc2)nc1S(=O)(=O)c1ccccc1	·	·	·	–	·	–
CCOC(=O)c1c(N)sc2c1CCN(Cc1ccccc1)C2	–	·	·	·	·	·
CSc1ccc(CN2CCCC(CNC(=O)c3ccc(F)cc3)C2)cc1 (configuration not stated)	–	40.7	–	–	–	–
c1ccc2nc3c(nc2c1)CCc1nonc1-3	–	–	–	–	–	–
Cc1ccc2[nH]c3c(c2c1)CN(C(=O)CN1CCN(C(=O)c2ccco2)CC1)CC3	–	–	–	·	–	·
Cc1ccc(S(=O)(=O)c2cnc(-c3ccccc3)nc2N2CCN(C)CC2)cc1	–	–	–	–	–	–
CN(/C(=N/S(=O)(=O)c1ccccc1)c1ccccc1)S(=O)(=O)c1ccccc1	–	–	–	–	–	–

Screening results as filed in PubChem.
